Laboratory results from PubChem BioAssay.
Inconclusive results are not listed. Activity calls are given as the source filed them.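 The calls were made as follows, unless noted: active = Her2 level under about 52% in both replicate screens, with viability over 70% of control (limit read from the data); inconclusive = Her2 under the limit in one screen only, or viability under 70%; inactive = Her2 level above the set limit.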

Legend:
[1] = Her2 expression decrease, cell viability multiplex – SKBR3 breast tumor cells, AlphaScreen, ATP viability, primary screen (AID 461); conditions: SKBR3 Her2 protein level, 18-24 h, measured here: SKBR3 viability, ATP luminescence, at 10 µM;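 as to Her2 level: lower value means less Her2 protein in the cells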;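 as to viability: percent of carrier control wells set as 100% viability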
[2] = target: Receptor tyrosine-protein kinase erbB-2 (Homo sapiens) (UniProt P04626); test: as above; conditions: 18-24 h, at 10 µM, stronger effect = lower value
Sequence of Receptor tyrosine-protein kinase erbB-2 (Homo sapiens) (P04626 whole entry, looked up): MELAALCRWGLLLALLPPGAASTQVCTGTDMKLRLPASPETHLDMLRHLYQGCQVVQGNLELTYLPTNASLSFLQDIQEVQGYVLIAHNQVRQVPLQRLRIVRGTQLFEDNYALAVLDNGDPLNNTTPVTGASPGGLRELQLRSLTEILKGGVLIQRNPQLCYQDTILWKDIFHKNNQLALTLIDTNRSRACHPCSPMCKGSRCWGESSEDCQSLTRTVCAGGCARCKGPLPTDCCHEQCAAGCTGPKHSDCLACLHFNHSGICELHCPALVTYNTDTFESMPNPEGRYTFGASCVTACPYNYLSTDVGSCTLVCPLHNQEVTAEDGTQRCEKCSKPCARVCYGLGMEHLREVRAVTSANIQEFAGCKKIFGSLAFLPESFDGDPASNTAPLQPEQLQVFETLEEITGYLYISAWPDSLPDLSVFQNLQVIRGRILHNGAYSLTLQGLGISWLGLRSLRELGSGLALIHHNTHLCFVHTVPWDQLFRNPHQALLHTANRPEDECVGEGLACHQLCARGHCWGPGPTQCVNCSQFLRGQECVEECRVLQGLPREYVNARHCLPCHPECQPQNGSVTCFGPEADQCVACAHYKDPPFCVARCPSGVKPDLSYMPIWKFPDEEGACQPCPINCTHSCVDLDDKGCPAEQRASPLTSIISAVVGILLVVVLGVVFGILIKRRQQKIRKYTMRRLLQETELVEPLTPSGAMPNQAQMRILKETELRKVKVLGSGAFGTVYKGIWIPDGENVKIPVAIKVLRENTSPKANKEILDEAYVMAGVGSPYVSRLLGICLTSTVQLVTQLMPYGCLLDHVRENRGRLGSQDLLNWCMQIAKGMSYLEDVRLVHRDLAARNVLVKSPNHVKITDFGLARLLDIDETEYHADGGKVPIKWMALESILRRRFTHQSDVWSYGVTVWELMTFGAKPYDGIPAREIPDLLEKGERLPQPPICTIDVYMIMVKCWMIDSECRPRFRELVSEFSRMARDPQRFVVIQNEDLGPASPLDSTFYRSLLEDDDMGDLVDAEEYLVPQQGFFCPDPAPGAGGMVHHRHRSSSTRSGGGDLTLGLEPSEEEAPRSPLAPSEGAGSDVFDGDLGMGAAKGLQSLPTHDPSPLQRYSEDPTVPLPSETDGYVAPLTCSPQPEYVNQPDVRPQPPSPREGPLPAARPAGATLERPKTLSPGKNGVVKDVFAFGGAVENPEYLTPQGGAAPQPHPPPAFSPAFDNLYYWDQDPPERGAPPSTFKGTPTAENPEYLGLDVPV

[3] = reduced viability of SK-BR-3 breast cancer cells – cell-based, 24 h, human, pilot screen (AID 572;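 active = viability at or below 10% of carrier control in both of two separate runs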;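 also: compound exposure lasted between 18 and 24 h rather than exactly 24 h; 100% = carrier-treated control wells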); conditions: SK-BR-3 viability, CellTiter-Glo luminescence, at 10 µM, stronger effect = lower value
[4] = HUVEC growth inhibition – cell-based, human, primary screen (AID 575;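 active = viability at or below 30% in both replicate assays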;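 also: 100% = median of untreated cell wells with 0.1% DMSO on each plate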); conditions: HUVEC proliferation, CellTiter-Glo luminescence, 72 h; at 10 µM; stronger effect = lower value
[5] = H69AR cell proliferation blockers – human, duplicate replicates, primary screen (AID 580;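 active = viability at or under a set limit in both replicates, limit being median viability minus 3 SD, cut at about 48% in these data, passing the limit was not always enough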;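 also: 100% = mean luminescence of untreated wells and 0% = no signal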); conditions: H69AR lung tumor cells viability, ATP luminescence, 72 h; at 10 µM; stronger effect = lower value
[6] = MRP1 drug-resistance reversers in H69AR cells – cell-based, doxorubicin co-treatment, pilot screen (AID 601;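 active = viability loss from added drug above about 55%, and viability with drug at most 40%, in both replicates, limit read from the data, passing the limit was not always enough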); conditions: CellTiter-Glo, 72 h, at 10 µM; for differential viability (reversal): stronger effect = higher value
[7] = yeast transport mutant growth inhibition pilot in 384-well plates, post-Golgi transport modulator project (AID 636; in the data active = inhibition above about 31%); conditions: absorbance 615 nm, about 18 h, stronger effect = higher value
[8] = growth suppression of yeast trafficking mutant, preliminary HTS, modulators of trafficking downstream of Golgi apparatus project, 1536-format plate, OD 615 nm (AID 637; in the data active = inhibition above about 30%); conditions: yeast transport mutant growth, absorbance 615 nm, 18 h; stronger effect = higher value
[9] = S. cerevisiae growth inhibition in permissive medium (OD615), pilot counter-assay for S. cerevisiae lifespan shortening project, permissive growth control (AID 705;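 active = growth inhibition above 25% in both replicates, a cutoff set 3 SD above the mean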); conditions: OD615, 24 h, at 10 µM, stronger effect = higher value
[10] = S. cerevisiae growth inhibition in restrictive medium, OD615, pilot screen, restrictive growth control, yeast lifespan reduction project (AID 706;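 active = growth inhibition above a set limit, 3 SD over mean compound inhibition, in both replicates, cut at about 43% in these data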;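 also: modified DeaD lifespan yeast strain shifted to restrictive glucose medium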); conditions: OD615, 48 h, at 10 µM, stronger effect = higher value
[11] = doxorubicin toxicity protection in MRP-1 cells – H69AR cells, CellTiter-Glo, duplicate, MRP-1 activator project, pilot screen (AID 807;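 active = viability increase at or above a cutoff of the median across tested compounds plus 3 SD, cut at about 8.5% in these data, passing the limit was not always enough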;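 also: compound pretreatment 18-22 h then 72 h combined with doxorubicin; 0% = doxorubicin alone and 100% = vehicle without doxorubicin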); conditions: H69AR viability with doxorubicin, CellTiter-Glo luminescence; at 10 µM; stronger effect = higher value
[12] = viability of HCT116 without oncogenic beta-catenin – human colon tumor cells, pilot screen (AID 823;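 active = cell viability at or below a set limit in both duplicate runs, the limit being the all-compound median minus 4 SD, cut at about 23% in these data, passing the limit was not always enough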;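 also: 0% = wells killed by 20 µM Hyamine and 100% = untreated DMSO cell wells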); conditions: HCT116 beta-catenin knockout viability, CellTiter-Glo, 60 h; at 10 µM; stronger effect = lower value
[13] = viability of PTEN-null HCT116 cells – cell-based, HCT116 clonal line, CellTiter-Glo, pilot screen (AID 824;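 active = viability at or below 27.92% in each of two runs, the all-compound median minus 4 SD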;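 also: 0% = 20 µM Hyamine control and 100% = vehicle cell control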); conditions: HCT116 PTEN-deleted viability, 60 h, at 10 µM, stronger effect = lower value
[14] = RAM pathway blockade in budding yeast – dse1pr::URA3 reporter, 5-FOA selection, pilot screen (AID 869;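 active = inhibition over a set limit, the all-compound mean plus 3 SD, in both replicate runs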;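 also: 0% = DMSO wells with no growth and 100% = 10 µM 1-NA-PP1 with full growth; RAM network block rescues cells from 5-FOA so hits raise OD615 growth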); conditions: S. cerevisiae dse1pr::URA3 5-FOA growth, OD615, 2 d; at 10 µM; stronger effect = higher value; strain carries analog-sensitive mutant Cbk1 kinase
[15] = RAM signaling pathway blockade in yeast – S. cerevisiae, Pdr1DBD-CYC8 efflux-inhibited sensitized strain, primary screen (AID 1298;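 active = RAM network inhibition above 8.4% in each of two replicates, 3 SD over the compound average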;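 also: 0% = DMSO untreated cells without growth and 100% = 10 µM 1-NA-PP1 full growth; higher means more yeast growth rescued from 5-FOA killing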); conditions: S. cerevisiae cbk1-as DSE1-URA3 strain, 5-FOA growth OD615, 2 d; at 50 µM; stronger effect = higher value
[16] = H69AR cells + 2 uM doxorubicin, measured here: viability with 2 uM doxorubicin, stronger effect = lower value
[17] = H69AR cells, compound alone cytotoxicity

CCOCCCNC(=O)CN1CCN(Cc2ccccc2C)C1=O
inactive: Her2 level [2] 96% | viability [3] 83.5% | viability [4] 97.8% | viability [5] 97% | differential viability (reversal) ([6]; H69AR cells + 2 uM doxorubicin) 7.06% | inhibition [7] -6.8% | inhibition [8] -7.7% | growth inhibition [9] -4.88% | growth inhibition [10] 6.12% | viability increase [11] 0.02% | viability [12] 94.7% | viability [13] 86.8% | inhibition [14] 1.54% | RAM network inhibition [15] 1.29%
83.5%: viability [1]
89.9%: viability [6, 16]
97%: viability [6, 17]

O=C(NCCN1CCCCCC1)c1ccc(CS(=O)(=O)c2ccc(Br)cc2)o1
91%: viability [6, 17]
inactive: Her2 level [2] 104% | viability [3] 86.5% | viability [4] 86.2% | viability [5] 91% | differential viability (reversal) ([6]; H69AR cells + 2 uM doxorubicin) 7.95% | inhibition [7] 0.8% | inhibition [8] 2.5% | growth inhibition [9] -6.86% | growth inhibition [10] -14.6% | viability increase [11] -3.11% | viability [12] 78% | viability [13] 82.6% | inhibition [14] -0.1% | RAM network inhibition [15] 4.63%
86.5%: viability [1]
83.1%: viability [6, 16]

Cc1ccc(C(c2sc3ncnn3c2O)N2CC(C)CC(C)C2)cc1 (stereo not given)
118%: viability [1]
84.3%: viability [6, 16]
97.9%: viability [6, 17]
inactive: Her2 level [2] 102% | viability [3] 118% | viability [4] 82.8% | viability [5] 97.9% | differential viability (reversal) ([6]; H69AR cells + 2 uM doxorubicin) 13.6% | inhibition [7] -4.53% | inhibition [8] 1.67% | growth inhibition [9] -6.75% | growth inhibition [10] -6.62% | viability increase [11] 4.2% | viability [12] 99.8% | viability [13] 97% | inhibition [14] 0.24% | RAM network inhibition [15] 1.25%

Cc1cc(C)nc(SCc2csc(N)n2)n1
89.5%: viability [1]
inactive: Her2 level [2] 85% | viability [3] 89.5% | viability [4] 89.6% | viability [5] 90.1% | differential viability (reversal) ([6]; H69AR cells + 2 uM doxorubicin) -4.05% | inhibition [7] -0.26% | inhibition [8] -2.67% | growth inhibition [9] 3.96% | growth inhibition [10] 14.9% | viability increase [11] 1.21% | viability [12] 105% | viability [13] 99.6% | inhibition [14] 0.605% | RAM network inhibition [15] 4.19%
94.1%: viability [6, 16]
90.1%: viability [6, 17]

O=C(CCn1c(=O)oc2ccccc21)NCCN1CCOCC1
104%: viability [1]
85.9%: viability [6, 17]
89.6%: viability [6, 16]
inactive: Her2 level [2] 120% | viability [3] 104% | viability [4] 93.4% | viability [5] 85.9% | differential viability (reversal) ([6]; H69AR cells + 2 uM doxorubicin) -3.67% | inhibition [7] 0.8% | inhibition [8] -6.5% | growth inhibition [9] -9.38% | growth inhibition [10] -6.78% | viability increase [11] -1.28% | viability [12] 107% | viability [13] 101% | inhibition [14] 2.63% | RAM network inhibition [15] 4.16%

Cc1cccc(Cn2c(SCCN3CCCCC3)nc3c2c(=O)[nH]c(=O)n3C)c1
75%: viability [1]
inactive: Her2 level [2] 96.5% | viability [3] 75% | viability [4] 75.6% | viability [5] 73.7% | differential viability (reversal) ([6]; H69AR cells + 2 uM doxorubicin) -6.01% | inhibition [7] -1.73% | inhibition [8] 5.5% | growth inhibition [9] -16.1% | growth inhibition [10] -11.3% | viability increase [11] -2.89% | viability [12] 92.4% | viability [13] 83.1% | inhibition [14] 2.78% | RAM network inhibition [15] 0.26%
79.8%: viability [6, 16]
73.7%: viability [6, 17]

Cc1c(C(=O)OCCOC(C)C)[nH]c2c1C(=O)CC(c1ccco1)C2 (stereo not given)
38.3%: viability [6, 17]
72.7%: viability [6, 16]
active: viability [5] 38.3% | viability [12] 17.1% | viability [13] 17.8%
81%: viability [1]
inactive: Her2 level [2] 73% | viability [3] 81% | viability [4] 50.2% | differential viability (reversal) ([6]; H69AR cells + 2 uM doxorubicin) -34.4% | inhibition [7] 1.47% | inhibition [8] -4.59% | growth inhibition [9] -3.61% | growth inhibition [10] -3.07% | viability increase [11] -4.69% | inhibition [14] 0.735% | RAM network inhibition [15] -1.95%

C=CCOc1ccc(/C(CC)=N/O)c(OC)c1
93.5%: viability [1]
inactive: Her2 level [2] 104% | viability [3] 93.5% | viability [4] 70.4% | viability [5] 101% | differential viability (reversal) ([6]; H69AR cells + 2 uM doxorubicin) 10.5% | inhibition [7] -1.82% | inhibition [8] 0.5% | growth inhibition [9] -19.1% | growth inhibition [10] -11.4% | viability increase [11] -0.09% | viability [12] 96.7% | viability [13] 105% | inhibition [14] 0.56% | RAM network inhibition [15] -0.68%
101%: viability [6, 17]
90.9%: viability [6, 16]

Cc1cc(C)n2c(SCCN3C(=O)c4ccccc4C3=O)nnc2n1
105%: viability [6, 17]
94%: viability [6, 16]
inactive: Her2 level [2] 95% | viability [3] 90.5% | viability [4] 111% | viability [5] 105% | differential viability (reversal) ([6]; H69AR cells + 2 uM doxorubicin) 11.1% | inhibition [7] -0.51% | inhibition [8] 7.17% | growth inhibition [9] -7.84% | growth inhibition [10] -8.13% | viability increase [11] -0.7% | viability [12] 102% | viability [13] 98.6% | inhibition [14] 2.08% | RAM network inhibition [15] 1.64%
90.5%: viability [1]

CCN1CCCC1CNC(=O)c1cc2c(=O)n(C)c3ccccc3c2n1C (stereo not given)
87%: viability [1]
inactive: Her2 level [2] 86.5% | viability [3] 87% | viability [4] 74.7% | viability [5] 87.8% | differential viability (reversal) ([6]; H69AR cells + 2 uM doxorubicin) 7.05% | inhibition [7] -0.4% | inhibition [8] 15.9% | growth inhibition [9] -1.93% | growth inhibition [10] -3.33% | viability increase [11] -5.23% | viability [12] 67.5% | viability [13] 66.2% | inhibition [14] 1.1% | RAM network inhibition [15] 2%
80.8%: viability [6, 16]
87.8%: viability [6, 17]
